Bioassay records as filed in PubChem.
ATXN viability: cell viability loss in ATXN counter-screen; S2 cells (HEK-293 line with an ATXN2-luciferase reporter) viability, CellTiter-Fluor protease fluorescence, 24 h; Potency, µM (series often up to 56.7 µM), actives largely listed as cytotoxic; 400,000 compounds, 0.49% hits; AID 651635; also: potency is read from the fitted curve at half-maximal effect; nearly all actives have a fitted effect of over 40% in size
HepG2 viability: HepG2 cytotoxicity, counter-screen for TGF-b inhibitors; 410,000 compounds, 0.76% hits; HepG2 CAGA-GFP viability, ATP luminescence, 18 h; Potency, µM (doses to about 46.1 µM), for the others: top-dose activity change, negative = cytotoxicity, most hits filed as cytotoxic; also: potency is read from the fitted curve at half-maximal effect
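CellTiter-Glo luminescence gave cytotoxicity after 18 hours at 37 degrees C. The cells were HepG2 CAGA-GFP in 1% FBS DMEM, stimulated with 500 pg/mL TGF-beta after compound addition. %Activity was normalised to no-cell wells (complete cell-killing) and DMSO (no toxicity), and curves were fitted and classified.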
Six1-Eya2 inh: blocks human Six1 binding to Eya2 | Q15475+O00167 | AlphaScreen GST-Six1/His-Eya2 binding, biochemical; active compounds read low | activity change, % (no concentration beside the values) | 360,000 compounds, 0.56% hits | AID 651725; in the data active = activity change below about -65%; inconclusive = mostly about -30% to -63%; also: % is scaled to controls: 0 for no effect and ±100 for the full control effect
Target sequence (O00167 whole entry, looked up): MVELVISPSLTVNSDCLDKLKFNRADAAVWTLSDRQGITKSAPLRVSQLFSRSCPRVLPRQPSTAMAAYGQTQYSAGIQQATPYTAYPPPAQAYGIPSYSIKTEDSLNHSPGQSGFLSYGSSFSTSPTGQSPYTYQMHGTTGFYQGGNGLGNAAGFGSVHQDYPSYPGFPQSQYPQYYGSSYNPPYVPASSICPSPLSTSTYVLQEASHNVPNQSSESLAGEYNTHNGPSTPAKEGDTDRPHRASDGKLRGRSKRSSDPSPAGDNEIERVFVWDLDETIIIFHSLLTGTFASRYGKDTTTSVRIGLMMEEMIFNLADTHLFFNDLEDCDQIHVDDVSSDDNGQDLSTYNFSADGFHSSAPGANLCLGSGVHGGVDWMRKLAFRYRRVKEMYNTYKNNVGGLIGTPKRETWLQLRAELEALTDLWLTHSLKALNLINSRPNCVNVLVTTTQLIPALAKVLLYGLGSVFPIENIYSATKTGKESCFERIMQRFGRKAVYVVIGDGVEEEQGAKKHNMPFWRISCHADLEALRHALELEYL
Target sequence (Q15475 whole entry, looked up): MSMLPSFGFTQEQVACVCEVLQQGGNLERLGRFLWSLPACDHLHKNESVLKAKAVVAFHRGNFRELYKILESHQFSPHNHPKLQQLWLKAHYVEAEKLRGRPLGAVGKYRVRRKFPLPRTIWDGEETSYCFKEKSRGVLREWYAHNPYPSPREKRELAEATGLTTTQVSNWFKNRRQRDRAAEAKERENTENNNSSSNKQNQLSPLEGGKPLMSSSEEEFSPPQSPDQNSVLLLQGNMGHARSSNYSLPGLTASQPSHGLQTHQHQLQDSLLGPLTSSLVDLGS
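AlphaScreen with GST-Six1 and His-Eya2 (5X mix: 250 nM and 500 nM), glutathione donor and nickel acceptor beads; buffer 50 mM Tris pH 8.0, 300 mM NaCl, 1 mM TCEP; 1 h at 37 C in the dark.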
TGFb inhibitor: inhibitors of TGF-b signaling; HepG2 CAGA-GFP TGF-b/SMAD3 reporter, GFP fluorescence, 18 h; TGF-beta stimulated, 500 pg/mL final; AID 588855; Potency, µM (titrated, usually from 46.1 µM), without a hit: at the highest dose activity, negative = inhibition, usual class: inhibitors; 410,000 compounds, 1.2% hits; also: potency is read from the fitted curve at half-maximal effect; % is scaled to controls: 0 for no effect and ±100 for the full control effect; nearly all actives have a fitted effect of over 65% in size
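HEPG2 CAGA-GFP reporter cells (1000/well, DMEM with 1% FBS) received compounds, then recombinant TGF-beta at 500 pg/mL final for 18 hours at 37 degrees C. Per-cell GFP summed per well was normalised to unstimulated and stimulated DMSO controls before curve fitting.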
CtBP-E1A blk: CtBP/E1A binding inhibition. AlphaScreen GST-E1A/His-CtBP binding, 1536-well; active compounds read low. activity change, % (test concentration not listed). 340,000 compounds, 0.49% hits; in the data active = activity change below about -65%; inconclusive = mostly about -30% to -63%; also: % is scaled to controls: 0 for no effect and ±100 for the full control effect
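GST-E1A and His-tagged CtBP (125 nM each as 5X stock) were preincubated with pin-transferred compound for 2 h at 37 °C in the dark, then glutathione donor and nickel acceptor beads were added for 1 h before AlphaScreen reading.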
ATXN2 expr inh: reduces ATXN2 reporter expression in HEK-293 cells; HEK-293 ATXN2-luciferase reporter, luminescence, 24 h; Potency, µM (top dose mostly 57 µM), inactives show at the top dose activity change, negative = inhibition, most hits filed as inhibitors; 360,000 compounds, 0.72% hits; AID 1745845; also: potency is read from the fitted curve at half-maximal effect; % is scaled to controls: 0 for no effect and ±100 for the full control effect; nearly all actives have a fitted effect of over 55% in size
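qHTS (up to 57 uM final) was run with 24 h compound exposure of reporter cells at 37 °C. Each well was multiplexed: SteadyGlo luminescence measured ATXN2-luciferase expression after a fluorogenic Gly-Phe-AFC viability readout (25 uM final).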
* hit, by the source's call; i = inactive; ? = inconclusive; / = not tested or not shown. Rows were chosen to be rich in hits. Some 2.8% of all compounds tested hit in one or more screens of this group. Unless noted, calls follow the shape of the dose curve; as a rule, active = well fitted curve in the direction sought with a large enough effect; inconclusive = small, poorly fitted or top-dose-only effect, or another doubt; inactive = no such curve, though single readings can be large; an effect the other way counts as inactive or inconclusive.

SMILES	ATXN viability	HepG2 viability	Six1-Eya2 inh	TGFb inhibitor	CtBP-E1A blk	ATXN2 expr inh
Cc1cc(OC(C)C(=O)NNC(=O)Nc2ccc(F)cc2F)cc(C)c1Cl (stereo not drawn)	i	-31.5%	0.2	15.8µM*	7.6	9.0%
CN(C)CCOc1ccc2c(c1)C(=O)C(=Cc1ncc([N+](=O)[O-])n1C)C2	?	-79.9%	3.2	1.41µM*	-20.9	/
OC(CNCCc1ccc(C(F)(F)F)cc1)COc1ccc2ccccc2c1 (stereo not drawn)	/	-91.8%	2.5	?	2.2	28.2µM*
COc1cc2[nH]c(=S)nc(NCc3ccccn3)c2cc1OC	i	2.1%	-69.6*	-15.0%	?	-25.9%
NC(CO)(CO)CO	i	/	/	/	/	4.6%
COc1ccc(-c2nc3ccc(C)cn3c2Cc2cccc(Cl)c2)cc1OC	/	-27.6%	-1.0	-13.7%	1.9	-36.0%
CCCCC(=O)Nc1ccc2nc(SCC(=O)N3CCc4ccccc43)sc2c1	i	-1.0%	/	8.9%	/	-5.1%
COc1ccc(Cc2c(-c3ccco3)nc3ccc(Br)cn23)c(C)c1	/	15.8µM*	-11.2	15.8µM*	-1.7	?
CCOC(=O)c1cc([N+](=O)[O-])cc([N+](=O)[O-])c1Sc1ncnc2nc[nH]c12	/	-101.0%	-7.9	12.6µM*	-6.1	?
O=C1C=CC(=O)N1CCCCCCN1C(=O)C=CC1=O	/	-109.6%	-15.2	4.47µM*	-13.0	?
COc1ccc(N2CCN(Cc3cc4c(cc3O)CCC4)CC2)cc1	?	-21.6%	?	-21.0%	-65.5*	-20.9%
O=C(OCc1cn([C@@H]2CN(CC3CCCCC3)[C@@H](c3ccc(Cl)cc3)C[C@H]2O)nn1)c1ccccc1	i	-9.4%	0.4	-6.1%	-6.9	-3.1%
O=C(CCN1CCN(c2ccccc2F)CC1)c1ccc(Br)cc1	i	15.8µM*	-4.5	?	-0.5	4.2%
CCOc1ccc(C(c2c(NC(=O)c3ccccc3)sc(C)c2C)N2CCN(CCO)CC2)cc1 (stereo not drawn)	?	11.2µM*	-28.8	?	-19.0	-8.6%
CN(C)c1nc(C=C(C#N)C#N)c(Cl)n1-c1ccc(F)cc1	22.4µM*	8.91µM*	-21.0	5.01µM*	-2.8	?
Cc1ccc(-c2csc(NC(=O)C[n+]3cc(-c4ccccc4)n4c3CCC4)n2)cc1	?	-9.7%	13.5	22.4µM*	17.8	-13.9%
O=CC1=C(c2ccccc2)Oc2ccccc2O1	22.4µM*	-94.1%	-3.6	?	?	?
Cc1cc(-c2ccnc(-n3ncc(C(=O)N(C)CC(O)c4ccccc4)c3C)n2)c(C)s1 (stereo not drawn)	i	/	/	/	/	/
COc1ccccc1Nc1c2c(nc3ccc(NC(=O)c4cccc(OC)c4OC)cc13)CCCC2	/	-56.6%	/	?	/	/
COc1cc(-c2cc(C)c3cccc(OC)c3n2)cc2c1OCCN(C(=O)CCn1ccc(C)n1)C2	i	/	/	/	/	/
COc1ccc(CN2C(=O)CN(S(C)(=O)=O)CC2(C)C(=O)Nc2c(C)cccc2C)cc1 (stereo not drawn)	/	/	4.5	/	-12.0	/
O=C(O)C(Cc1ccccc1)N1C(=O)/C(=C/c2ccccc2)SC1=S (stereo not drawn)	?	-22.8%	0.1	-11.2%	0.0	-5.7%
Cn1c(=O)n(C)c2cc(N3CCOCC3)c(NS(=O)(=O)c3cccc(C#N)c3)cc21	i	7.6%	/	-0.9%	/	-2.9%
Cc1ccc(NC(=O)c2ccccc2NS(=O)(=O)c2ccc(Cl)s2)cc1	i	-69.1%	0.8	?	7.0	?
CCCCNc1nc2c(c(=O)n(Cc3ccc(Cl)c(Cl)c3)c(=O)n2C)n1C	i	-99.7%	/	?	/	-3.1%
CCC(NC(=O)Nc1nnc(C(F)(F)F)s1)(C(F)(F)F)C(F)(F)F	/	-39.6%	10.1	?	2.8	8.91µM*
CC(=O)Nc1ccc(S(=O)(=O)N2CCC(C(=O)NC3CCCC3)CC2)cc1	i	7.0%	5.4	6.0%	6.2	8.5%
